These results are taken from the supplement of paper PMC11624193, “Coupling cellular drug-target engagement to downstream pharmacology with CeTEAM” (Nature Communications, 2024).

Where “and” joins values, the source holds several entries; their conditions need not be identical. Equal values may be shown once. Unmarked numbers belong to inactive results.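 Rule for the calls: active = log2 fold change beyond 2 SD from the library mean after excluding viability outliers; inactive = within 2 SD.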

The target in this experiment is PARP1 L713F-nLuc biosensor (HCT116) (UniProt P09874). The experiment in a line: PARP1 L713F-nLuc/akaLuc ratio relative to DMSO control (biosensor stabilization) (fold change); higher = more PARP1 biosensor stabilization (target engagement / stabilizer), active = hit call of the paper. To be noted: stock concentration (mM; final µM = stock mM x 1): 10; 24 h.
PARP1 L713F-nLuc biosensor (HCT116), sequence (P09874 whole entry L713F, looked up): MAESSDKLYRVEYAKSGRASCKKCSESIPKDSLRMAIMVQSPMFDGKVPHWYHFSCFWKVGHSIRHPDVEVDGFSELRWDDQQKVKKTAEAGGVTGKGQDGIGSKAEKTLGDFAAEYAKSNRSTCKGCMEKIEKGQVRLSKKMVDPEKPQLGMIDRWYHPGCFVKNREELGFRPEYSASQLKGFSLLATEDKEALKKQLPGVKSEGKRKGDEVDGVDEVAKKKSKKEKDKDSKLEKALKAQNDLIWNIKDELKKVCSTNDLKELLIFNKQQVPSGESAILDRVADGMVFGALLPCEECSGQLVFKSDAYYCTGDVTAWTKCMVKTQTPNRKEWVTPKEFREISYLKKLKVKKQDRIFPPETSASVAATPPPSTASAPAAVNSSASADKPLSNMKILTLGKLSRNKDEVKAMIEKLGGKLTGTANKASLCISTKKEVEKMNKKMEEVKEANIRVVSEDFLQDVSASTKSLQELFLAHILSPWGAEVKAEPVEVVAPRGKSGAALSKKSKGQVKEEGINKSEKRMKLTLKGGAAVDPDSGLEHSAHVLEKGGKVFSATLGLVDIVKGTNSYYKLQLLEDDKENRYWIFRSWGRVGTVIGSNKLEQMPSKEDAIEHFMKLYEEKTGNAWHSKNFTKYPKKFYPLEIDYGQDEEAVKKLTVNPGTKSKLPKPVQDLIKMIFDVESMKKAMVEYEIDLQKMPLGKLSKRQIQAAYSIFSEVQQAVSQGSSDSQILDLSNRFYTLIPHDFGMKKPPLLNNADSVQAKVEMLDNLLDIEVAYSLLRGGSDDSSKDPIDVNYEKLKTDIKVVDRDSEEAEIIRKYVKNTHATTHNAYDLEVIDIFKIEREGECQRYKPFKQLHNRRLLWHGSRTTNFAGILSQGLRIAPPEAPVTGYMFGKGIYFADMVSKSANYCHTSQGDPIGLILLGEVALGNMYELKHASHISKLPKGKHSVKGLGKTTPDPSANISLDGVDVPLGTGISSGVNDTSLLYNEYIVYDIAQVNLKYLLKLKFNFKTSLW
As to `O=C(Nc1ccccc1-c1cn2c(CN3CC[C@@H](O)C3)csc2n1)c1ccc2ccccc2c1`, the “PARP1 L713F-nLuc/akaLuc ratio” value is 0.641.
On to `CCN(CC)CCNC(=O)c1c(C)[nH]c(/C=C2\C(=O)Nc3ccc(-c4csc(-c5ccccc5)n4)cc32)c1C` [Amcasertib (BBI503)], for which the “PARP1 L713F-nLuc/akaLuc ratio” value is 0.885.
For `C/C(=N\NC(=O)c1cccc(S(=O)(=O)N2CCOCC2)c1)c1cc(Cl)ccc1O` the value was 0.495.
As for `CCN(CCCOc1ccc2c(Nc3cc(CC(=O)Nc4cccc(F)c4)[nH]n3)ncnc2c1)CCOP(=O)(O)O` [Barasertib], the figure is 1.15; as for `CCCc1cc(C)[nH]c(=O)c1CNC(=O)c1cc(-c2ccc(N3CCN(C(C)C)CC3)nc2)cc2c1cnn2C(C)C`, 0.862.
`CCn1c(-c2nonc2N)nc2c(C#CC(C)(C)O)ncc(OC[C@H]3CCCNC3)c21`: the “PARP1 L713F-nLuc/akaLuc ratio” value was 1.03 and 0.895.
As for `CCCCCCCc1ccc(CCc2cccc(O)c2C(=O)O)cc1`, the figure is 0.768.
Regarding `COc1c(O)cc2oc(-c3ccccc3)cc(=O)c2c1O` [Oroxylin A], the “PARP1 L713F-nLuc/akaLuc ratio” value was 0.838.
Turning to `COc1cc2ccc(=O)oc2cc1O[C@@H]1O[C@H](CO)[C@@H](O)[C@H](O)[C@H]1O` [Scopolin], the “PARP1 L713F-nLuc/akaLuc ratio” value was 1.04.
As for `O=C1/C(=C/c2ccc(O)c(Br)c2)CCC/C1=C\c1ccc(O)c(Br)c1` [Histone Acetyltransferase Inhibitor II], the “PARP1 L713F-nLuc/akaLuc ratio” value is 2.06.
`Nc1c(S(=O)(=O)c2ccccc2)c2nc3ccccc3nc2n1-c1ccc(F)cc1`: the “PARP1 L713F-nLuc/akaLuc ratio” value is 1.04.
Turning to `Nc1ncn([C@@H]2O[C@H](CO)[C@@H](O)[C@H]2O)c(=O)n1` [5-Azacytidine], the “PARP1 L713F-nLuc/akaLuc ratio” value was 2.35.
For `COc1cc2cc(Oc3ccc4ccc(=O)oc4c3)c(=O)oc2cc1O` [Daphnoretin] the value was 0.72.
As for `N#Cc1cc2cc(CN3CCC(Nc4ncnc5sc(CC(F)(F)F)cc45)CC3)ccc2[nH]1`, the figure is 1.05; as for `C/C(=N\NC(=O)c1cccc(S(=O)(=O)N2CCN(C)CC2)c1)c1cc(Cl)ccc1O` [Seclidemstat], 0.552.
As for `Cc1nn2c([nH]c(=O)c3cccnc32)c1C#N`, the figure is 0.851; as for `Nc1ncn([C@H]2C[C@H](O)[C@@H](CO)O2)c(=O)n1` [Decitabine], 3.01 (active).
As for `CN1CCN(c2nc(C3=C(c4c[nH]c5ccccc45)C(=O)NC3=O)c3ccccc3n2)CC1` [Sotrastaurin], the “PARP1 L713F-nLuc/akaLuc ratio” value was 1.31.
On to `O=C(NO)c1ccc(CN2CCCc3cc(Cl)ccc32)cc1`, for which the “PARP1 L713F-nLuc/akaLuc ratio” value was 1.01.
For `N#Cc1c(N2CCCC2)nc(N)c2c(N)nc(N3CCCC3)cc12` the value was 1.1; for `C[C@@H]1CCN(C(=O)CC#N)C[C@@H]1N(C)c1ncnc2[nH]ccc12` [Tofacitinib (citrate)], 0.775; for `CCC(Sc1nnc2c(n1)[nH]c1ccccc12)C(=O)N1c2ccccc2Sc2ccccc21` (stereo not drawn) [Inauhzin], 0.33 (active).
As for `CCS(=O)(=O)N1CC(CC#N)(n2cc(-c3ncnc4[nH]ccc34)cn2)C1`, the figure is 0.444; as for `CC1(C)Oc2cc(N3CCN(C(=O)OCc4ccccc4)CC3)c([N+](=O)[O-])cc2-c2c1cnn2-c1ccc(C(=O)O)cc1` [Lin28-let-7a antagonist 1], 0.959; as for `CC(C)[C@@](C)(O)[C@@H]1CN(c2nc(-c3[nH]nc4ncccc34)c(F)cc2Cl)CCN1`, 0.823.
As for `Cc1nc(C(=O)NCC(=O)O)c(O)c2ccc(Oc3ccccc3)cc12` [Roxadustat (FG-4592)], the figure is 1.63; as for `CCCCOc1ccc(CC(=O)NO)cc1` [Bufexamac], 1.03.
Regarding `C[C@]1(O)C[C@@H](c2nc(-c3ccc4ccc(-c5ccccc5)nc4c3)c3c(N)nccn32)C1` [Linsitinib (OSI-906)], the “PARP1 L713F-nLuc/akaLuc ratio” value is 0.715.
For `O=C(NCCCc1ccccc1)c1cccc(-c2cc(O)c3ncccc3c2)c1` the value was 0.729; for `CCN(CC)c1ccc(C=NNC(=O)c2ccncc2)c(O)c1`, 0.543.
As for `C=CC(=O)Nc1cc(Nc2nccc(-c3cn(C)c4ccccc34)n2)c(OC)cc1N(C)CCN(C)C` [Osimertinib (AZD9291)], the figure is 0.371; as for `COc1c(O)cc2oc(-c3ccc(O)cc3)cc(=O)c2c1O` [Hispidulin], 0.723; as for `CCCCC[C@H](O)CC(=O)CCc1ccc(O)c(OC)c1` [[6]-Gingerol], 1.5.
In the case of `NC(=O)c1cccc2cn(-c3ccc([C@@H]4CCCNC4)cc3)nc12` [Niraparib], the “PARP1 L713F-nLuc/akaLuc ratio” value was 4.32 (active).
Turning to `O=C(Nc1nc2cccc(-c3ccc(CN4CCS(=O)(=O)CC4)cc3)n2n1)C1CC1` [Filgotinib], the “PARP1 L713F-nLuc/akaLuc ratio” value is 0.941.
For `Nc1cccc(Nc2ncc(-c3ccc(Cl)cc3)o2)c1` the value was 0.952.
As for `CCCOc1ccn2c(C(C)=O)cc(-c3ccccc3S(C)(=O)=O)c2c1`, the figure is 0.733; as for `COc1ccc(COc2cc3oc(=O)c4cc(C(C)O)ccc4c3cc2OC)cc1` (stereo not drawn) [Palomid 529 (P529)], 0.578.
